Screening data as filed in PubChem BioAssay.
SMN2 splice enh – increases expression of the SMN2 splice variant; 210,000 tested, 2.8% active; Potency, µM (top dose mostly 46.1 µM), without a hit: top-dose activity change, positive = activation, usual class: activators; HEK293 SMN2-luciferase splicing reporter, luminescence, 30-36 h; further: % of control where 0% means no effect; nearly all actives have a fitted effect of over 55% in size
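HEK293 cells carry an SMN2 minigene-luciferase reporter in which exon 7 inclusion puts luciferase in frame. Cells were seeded at 2000 cells/well, attached for 10-12 hours, then exposed to compounds for 30-36 hours at 37C before ONE-Glo luminescence.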
FLuc modulator – firefly luciferase modulation, counter-screen for miR-21 project; purified FLuc, Km substrates, luminescence inhibition; 360,000 tested, 6.9% active; Potency, µM (top dose mostly 57.5 µM), without a hit: at the highest dose activity change, negative = inhibition, actives largely listed as inhibitors; P08659;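 further: plate controls were vehicle for no effect and reference inhibitor for full effect; nearly all actives have a fitted effect of over 55% in size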
Target sequence (P08659 whole entry, looked up): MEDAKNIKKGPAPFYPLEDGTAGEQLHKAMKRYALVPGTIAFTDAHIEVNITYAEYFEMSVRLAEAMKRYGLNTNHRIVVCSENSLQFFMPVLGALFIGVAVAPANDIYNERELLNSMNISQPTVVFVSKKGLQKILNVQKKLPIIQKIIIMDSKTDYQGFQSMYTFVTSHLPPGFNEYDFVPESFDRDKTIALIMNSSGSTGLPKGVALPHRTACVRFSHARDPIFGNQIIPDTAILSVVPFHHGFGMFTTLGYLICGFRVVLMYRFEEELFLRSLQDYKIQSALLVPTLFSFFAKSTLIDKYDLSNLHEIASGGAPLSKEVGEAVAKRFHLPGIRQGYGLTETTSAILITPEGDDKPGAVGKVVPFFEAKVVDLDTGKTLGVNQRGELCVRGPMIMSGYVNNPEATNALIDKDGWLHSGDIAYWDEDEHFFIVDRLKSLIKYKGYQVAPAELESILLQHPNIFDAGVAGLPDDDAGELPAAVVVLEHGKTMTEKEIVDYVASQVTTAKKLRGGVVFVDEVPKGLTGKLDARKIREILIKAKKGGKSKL
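Biochemical qHTS of compounds, final roughly 60 µM downward over six points, against 10 nM purified firefly luciferase using Km concentrations of substrates (10 uM D-luciferin, 10 uM ATP) in Tris acetate pH 7.5 buffer; luminescence output.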
Rab9 prom act – activators of Rab9 promoter. AID 485297. 320,000 tested, 2.8% active. Potency, µM (highest dose often 9.22 µM), for inactives: top-dose activation, negative = inhibition, actives largely listed as activators. Huh7 Rab9 promoter-luciferase reporter, luminescence, 24 h; further: % of control where 0% means no effect; nearly all actives have a fitted effect of over 60% in size
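Promoter activation is measured as luciferase luminescence in Huh7 cells stably transfected with a Rab9 promoter–luciferase construct, following 24 h compound exposure at 37 °C and 10 min reagent incubation at ambient temperature.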
NPC1 prom act – NPC1 promoter activation; Huh7 NPC1 promoter luciferase reporter, 24 h; Potency, µM (highest dose often 9.22 µM), inactives show top-dose activation, most hits filed as activators; 320,000 tested, 2.4% active; AID 485313; further: % of control where 0% means no effect; nearly all actives have a fitted effect of over 60% in size
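NPC1 promoter–luciferase Huh7 cells; 24 h compound; luminescence.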
KinaseGlo FLuc – Kinase-Glo luciferase inhibition (counter-screen). Q27757. Kinase-Glo luciferase, ATP luminescence, 8 min. Potency, µM (highest dose often 38.3 µM), inactives show top-dose activity change, negative = inhibition, most hits filed as inhibitors. 200,000 tested, 0.28% active; further: on the % scale 0 is the no-effect control and ±100 the full control effect; nearly all actives have a fitted effect of over 60% in size
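Recombinant Kinase-Glo luciferase, 10 uM ATP (linear range), luciferin; imidazole pH 7.2 / KCl / MgCl2 / Tween / BSA buffer; 8 min RT; luminescence.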
ELG1 genotoxic – genotoxicity induction in ELG1-luciferase HEK293T cells. HEK293T ELG1-luciferase reporter, luminescence, 16 h. 330,000 tested, 1.3% active. Potency, µM (highest dose often 46 µM), for inactives: at the highest dose activity change, positive = activation, usual class: activators; further: % of control where 0% means no effect; nearly all actives have a fitted effect of over 60% in size
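Genotoxic stress is detected as increased luminescence from luciferase-tagged ELG1 in HEK293T cells, measured with ONE-Glo after a 16 hr treatment at 37 °C.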
An asterisk follows results filed as active; u = inconclusive; x = no result shown; [ ] = remark or other dose. Shown are actives, neighbours in structure and some others; about 7.5% of the full set was active somewhere. The call rests on the fitted dose curve; in most records, active means well fitted curve in the direction sought with a large enough effect; inconclusive means small, poorly fitted or top-dose-only effect, or another doubt; inactive means no such curve, though single readings can be large; an effect the other way counts as inactive or inconclusive. Potency means the concentration at half of the fitted maximal effect.

SMILES	SMN2 splice enh	FLuc modulator	Rab9 prom act	NPC1 prom act	KinaseGlo FLuc	ELG1 genotoxic
Cc1noc(N)c1C(=O)Nc1ccc(C(C)(C)C)cc1	u	3.4µM*	3.2µM*	2.5µM*	-26%	u
O=C(NCCCO)/C(=C\c1ccco1)NC(=O)c1ccco1	x	2%	-3%	-2%	x	-1%
O=C(/C=C/c1ccco1)Nc1ccccn1	8.9µM*	6.7µM*	u	u	u	8.2µM*
Cc1cc(C)n2nc(CNC(=O)c3ccc(Cl)cc3)nc2n1	6%	-2%	x	x	x	x
NC(=O)c1c(NC(=O)c2ccc(F)cc2)sc2c1CCC2	x	4.3µM*	1.8µM*	1.8µM*	x	u
CCCOc1ccc(CNC(=O)c2[nH]c3cc(OC)ccc3c2Sc2ccccc2)cc1	x	6%	x	x	x	x
CC(C)(C)C(=O)Nc1ccc(/C=C/C(=O)c2ccco2)cc1	x	0.43µM*	0.45µM*	0.35µM*	x	18µM*
Cc1ccccc1Nc1c(-c2c[nH]c3ccccc23)nc2cccc(C)n12	11µM*	2%	x	x	x	x
COc1ccc(C2=NN(CC(=O)NCCc3ccccc3)C(=O)CC2)cc1	x	-6%	x	x	x	x
O/N=C/c1ccc(OCc2ccccc2)c(Cl)c1	11µM*	4.8µM*	3.5µM*	u	0%	16µM*
COc1ccc(C(=O)Nc2nc3ccc(OC)cc3s2)cc1	x	1.7µM*	u	2.5µM*	x	u
CCN(CC)S(=O)(=O)c1cc(C(=O)OCC(=O)Nc2ccc(-c3nc4ccc(C)cc4s3)cc2)ccc1F	1.6µM*	5.4µM*	0.32µM*	0.4µM*	1%	10µM*
N#Cc1ccc2[nH]c(CO)c(-c3ccccc3)c2c1	x	1%	1%	0%	x	-6%
Cn1cc(Cl)c(C(=O)N/N=C/c2ccc(OS(=O)(=O)c3ccccc3)cc2)n1	-3%	24µM*	0%	4%	4%	-9%
CNc1nc(-c2ccc3c(c2)CCN3C(=O)c2ccccc2F)c(C)s1	x	15µM*	11%	9%	0%	1%
CCCNC(=O)c1cc(-c2ccco2)on1	18µM*	17µM*	3.5µM*	u	-17%	16µM*
Cc1ccn2cc(C(=O)Nc3cccc(C(=O)NC4CC4)c3)nc2c1	x	1.3µM*	u	u	x	-8%
Cc1ccc(NC(=O)C2CCCN(S(=O)(=O)c3c(C)nn(C)c3C)C2)c(C)c1 (stereo unspecified)	-10%	-3%	x	x	x	x
C[N+](C)(C)C(C1=CCCC1=O)c1ccccc1 (stereo unspecified)	-1%[9.22 µM]	x	x	x	-3%[7.66 µM]	x
Clc1ccc2nc(CSc3nnc4ccccn34)cn2c1	10µM*	7.6µM*	1µM*	0.5µM*	-12%	8.2µM*
Cc1ccc(/C=C2/NC(=O)N(Cc3ccccc3)C2=O)o1	10%	-17%	2%	0%	-3%	-1%
O=C(CSc1nnc(-c2ccco2)o1)N1CCCCC1	x	u	3.2µM*	u	x	19%
CCOc1ccc(-c2nc(-c3cccnc3)no2)cc1	1µM*	0.95µM*	0.56µM*	0.63µM*	-11%	u
COc1ccc(NC(=O)Nc2cccc(OCc3cc(=O)n4cccc(C)c4n3)c2)c(OC)c1	x	-11%	x	x	x	x
O=C(O)CCc1ccc(-c2ccc(Br)cc2)n1Cc1ccco1	-6%	4%	-6%	-3%	1%	-1%
O=C(CCc1ccc(S(=O)(=O)N2CCOCC2)cc1)OCc1nc2ccccc2s1	-42%	21µM*	6%	-3%	4%	u
O=C(O)c1ccc(/C=N/Nc2ccc(C(F)(F)F)cn2)cc1	13µM*	4.8µM*	u	0.4µM*	-1%	u
Cc1c(NC(=O)Nc2ccc(F)cc2F)c(=O)n(-c2ccccc2)n1C	x	4%	1%	-3%	x	-2%
CC(C)=C1CCC(C)CC1=O (stereo unspecified)	5%	x	x	x	x	x
O=C(N/N=C/c1ccc(N2CCOCC2)cc1)c1cccs1	11µM*	8.5µM*	u	2.8µM*	u	u
